Test results from PubChem BioAssay AID1159580 (chemical genetic matrix, 2015).
In all, about 5,500 compounds went through this assay and about 2,000 (36%) were called active. Roughly 18% stayed inconclusive and do not appear here. Cut-off read from the data, not from the text of the source: active = normalized growth mostly below about 0.91 (no sharp cut-off); inconclusive = no clear call, values can overlap the other calls; inactive = mostly above about 0.92. This is one part of the list.

Assay: chemical genetic growth profiling, strain panel (AID 1159580);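 note: tested at 20 µM; growth read once vehicle control cultures reached saturation at 30 °C; 1 = growth at the plate median or of vehicle wells; lower values mean less growth of the strain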
Settings: growth OD

Measured: normalized growth

COc1cc2c(cc1OC)C(=O)C(CC1CCN(Cc3ccccc3)CC1)C2 (stereo not given)
active: S. cerevisiae deletion strains, locus YJR075W, strain HOC1, stronger effect = lower value 0.778 | S. cerevisiae deletion strains, locus YLR058C, strain SHM2, stronger effect = lower value 0.874 | S. cerevisiae deletion strains, locus YLR262C, strain YPT6 (second series), stronger effect = lower value 0.589 | S. cerevisiae deletion strains, locus YLR268W, strain sec22, stronger effect = lower value 0.837 | S. cerevisiae deletion strains, locus YLR418C, strain cdc73, stronger effect = lower value 0.737 | S. cerevisiae deletion strains, locus YML032C, strain rad52, stronger effect = lower value 0.675 | S. cerevisiae deletion strains, locus YMR223W, strain ubp8, stronger effect = lower value 0.86 | S. cerevisiae deletion strains, locus YNL067W, strain RPL9B, stronger effect = lower value 0.787 | S. cerevisiae deletion strains, locus YNL233W, strain BNI4, stronger effect = lower value 0.75 | S. cerevisiae deletion strains, locus YNL250W, strain rad50, stronger effect = lower value 0.802 | S. cerevisiae deletion strains, locus YNL307C, strain MCK1, stronger effect = lower value 0.665 | S. cerevisiae deletion strains, locus YNR052C, strain pop2, stronger effect = lower value 0.805 | S. cerevisiae deletion strains, locus YOL006C, strain TOP1, stronger effect = lower value 0.335 | S. cerevisiae deletion strains, locus YOR069W, strain VPS5, stronger effect = lower value 1.12 [resistant] | S. cerevisiae deletion strains, locus YOR184W, strain ser1, stronger effect = lower value 0.776 | S. cerevisiae deletion strains, locus YOR270C, strain vph1, stronger effect = lower value 0.608 | S. cerevisiae deletion strains, locus YPL055C, strain LGE1, stronger effect = lower value 0.738 | S. cerevisiae deletion strains, locus YPR163C, strain tif3, stronger effect = lower value 0.692 | S. cerevisiae deletion strains, strain wtn01, stronger effect = lower value 0.777 | S. cerevisiae strains, strain wild type, stronger effect = lower value 0.874
inactive: S. cerevisiae deletion strains, locus YJR066W, strain TOR1, stronger effect = lower value 0.94 | S. cerevisiae deletion strains, locus YKL009W, strain mrt4, stronger effect = lower value 0.986 | S. cerevisiae deletion strains, locus YKL068W, stronger effect = lower value 1 | S. cerevisiae deletion strains, locus YKL085W, strain MDH1 (second series), stronger effect = lower value 1.01 | S. cerevisiae deletion strains, locus YKL085W, strain MDH1, stronger effect = lower value 1.01 | S. cerevisiae deletion strains, locus YKL160W, strain elf1, stronger effect = lower value 0.933 | S. cerevisiae deletion strains, locus YKR001C, strain vps1, stronger effect = lower value 0.913 | S. cerevisiae deletion strains, locus YKR026C, strain gcn3, stronger effect = lower value 1.06 | S. cerevisiae deletion strains, locus YKR091W, strain srl3, stronger effect = lower value 0.981 | S. cerevisiae deletion strains, locus YLL001W, strain dnm1, stronger effect = lower value 0.993 | S. cerevisiae deletion strains, locus YLL026W, stronger effect = lower value 1 | S. cerevisiae deletion strains, locus YLL041C, strain sdh2, stronger effect = lower value 0.978 | S. cerevisiae deletion strains, locus YLR027C, strain aat2, stronger effect = lower value 0.963 | S. cerevisiae deletion strains, locus YLR039C, strain RIC1, stronger effect = lower value 0.772 | S. cerevisiae deletion strains, locus YLR102C, strain apc9, stronger effect = lower value 1 | S. cerevisiae deletion strains, locus YLR113W, strain HOG1, stronger effect = lower value 1.05 | S. cerevisiae deletion strains, locus YLR221C, strain rsa3, stronger effect = lower value 0.975 | S. cerevisiae deletion strains, locus YLR258W, strain gsy2, stronger effect = lower value 0.982 | S. cerevisiae deletion strains, locus YLR262C, strain YPT6, stronger effect = lower value 0.807 | S. cerevisiae deletion strains, locus YLR320W, strain mms22, stronger effect = lower value 0.928 | S. cerevisiae deletion strains, locus YLR330W, strain CHS5, stronger effect = lower value 0.953 | S. cerevisiae deletion strains, locus YLR342W, strain FKS1 (second series), stronger effect = lower value 0.909 | S. cerevisiae deletion strains, locus YLR342W, strain FKS1, stronger effect = lower value 0.989 | S. cerevisiae deletion strains, locus YLR357W, strain rsc2, stronger effect = lower value 1.13 | S. cerevisiae deletion strains, locus YLR370C, strain arc18, stronger effect = lower value 0.955 | S. cerevisiae deletion strains, locus YLR371W, strain rom2, stronger effect = lower value 0.986 | S. cerevisiae deletion strains, locus YLR384C, strain iki3, stronger effect = lower value 0.952 | S. cerevisiae deletion strains, locus YML016C, strain PPZ1, stronger effect = lower value 0.949 | S. cerevisiae deletion strains, locus YML120C, strain ndi1, stronger effect = lower value 0.973 | S. cerevisiae deletion strains, locus YML124C, strain tub3, stronger effect = lower value 1.02 | S. cerevisiae deletion strains, locus YMR058W, strain fet3, stronger effect = lower value 0.994 | S. cerevisiae deletion strains, locus YMR078C, strain ctf18, stronger effect = lower value 0.988 | S. cerevisiae deletion strains, locus YMR125W, strain sto1, stronger effect = lower value 0.94 | S. cerevisiae deletion strains, locus YMR129W, stronger effect = lower value 0.992 | S. cerevisiae deletion strains, locus YMR205C, strain PFK2, stronger effect = lower value 0.979 | S. cerevisiae deletion strains, locus YMR231W, strain pep5, stronger effect = lower value 0.996 | S. cerevisiae deletion strains, locus YMR263W, strain SAP30, stronger effect = lower value 0.936 | S. cerevisiae deletion strains, locus YMR307W, strain GAS1, stronger effect = lower value 0.971 | S. cerevisiae deletion strains, locus YNL071W, strain lat1, stronger effect = lower value 0.956 | S. cerevisiae deletion strains, locus YNL128W, strain TEP1, stronger effect = lower value 0.919 | S. cerevisiae deletion strains, locus YNL153C, strain GIM3, stronger effect = lower value 0.876 | S. cerevisiae deletion strains, locus YNL183C, strain NPR1, stronger effect = lower value 0.955 | S. cerevisiae deletion strains, locus YNL209W, strain ssb2, stronger effect = lower value 0.988 | S. cerevisiae deletion strains, locus YNL248C, strain rpa49, stronger effect = lower value 0.967 | S. cerevisiae deletion strains, locus YNL271C, strain bni1, stronger effect = lower value 0.977 | S. cerevisiae deletion strains, locus YNL298W, strain CLA4, stronger effect = lower value 0.918 | S. cerevisiae deletion strains, locus YNL322C, strain KRE1 (second series), stronger effect = lower value 0.981 | S. cerevisiae deletion strains, locus YNR049C, strain mso1, stronger effect = lower value 1.01 | S. cerevisiae deletion strains, locus YOL012C, strain htz1 1.03 | S. cerevisiae deletion strains, locus YOL147C, strain pex11, stronger effect = lower value 0.976 | S. cerevisiae deletion strains, locus YOR001W, strain rrp6, stronger effect = lower value 0.931 | S. cerevisiae deletion strains, locus YOR061W, strain CKA2, stronger effect = lower value 0.989 | S. cerevisiae deletion strains, locus YOR070C, strain gyp1, stronger effect = lower value 1.02 | S. cerevisiae deletion strains, locus YOR080W, strain dia2, stronger effect = lower value 0.953 | S. cerevisiae deletion strains, locus YOR083W, strain WHI5, stronger effect = lower value 0.973 | S. cerevisiae deletion strains, locus YOR106W, strain vam3, stronger effect = lower value 0.902 | S. cerevisiae deletion strains, locus YOR136W, strain idh2, stronger effect = lower value 0.984 | S. cerevisiae deletion strains, locus YOR144C, strain elg1, stronger effect = lower value 0.992 | S. cerevisiae deletion strains, locus YOR231W, strain MKK1, stronger effect = lower value 0.977 | S. cerevisiae deletion strains, locus YOR265W, strain rbl2, stronger effect = lower value 0.974 | S. cerevisiae deletion strains, locus YOR290C, strain snf2, stronger effect = lower value 1.04 | S. cerevisiae deletion strains, locus YOR316C, strain cot1, stronger effect = lower value 1.01 | S. cerevisiae deletion strains, locus YPL051W, strain arl3, stronger effect = lower value 0.938 | S. cerevisiae deletion strains, locus YPL078C, strain atp4, stronger effect = lower value 0.947 | S. cerevisiae deletion strains, locus YPL106C, strain sse1, stronger effect = lower value 1.12 | S. cerevisiae deletion strains, locus YPL240C, strain hsp82, stronger effect = lower value 0.996 | S. cerevisiae deletion strains, locus YPL256C, strain CLN2, stronger effect = lower value 0.952 | S. cerevisiae deletion strains, locus YPR119W, strain clb2, stronger effect = lower value 1 | S. cerevisiae deletion strains, locus YPR141C, strain kar3, stronger effect = lower value 0.975 | S. cerevisiae deletion strains, locus YPR167C, strain met16, stronger effect = lower value 0.984
